Reference: PubChem BioAssay (NCATS)
Records with an inconclusive call do not appear. The source made the active and inactive calls. Calls come from the whole dose curve; as a rule, active = well fitted curve in the direction sought with a large enough effect; inconclusive = small, poorly fitted or top-dose-only effect, or another doubt; inactive = no such curve, though single readings can be large; an effect the other way counts as inactive or inconclusive.

Legend:
[1] = Quantitative High-Throughput drug screen in 47 multiple myeloma cell lines against the NCATS MIPE library collection: JIM3_ECACC cell viability assay (AID 1918963; note: nearly all actives have a fitted effect of over 35% in size)
How it was run: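 Inhibition of cell viability is measured here. Each line was plated at 500 cells per well, treated with MIPE 4.0 drugs, kept 48 hours at 37C, then assayed for ATP content by CellTiter-Glo luminescence.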

[2] = Quantitative High-Throughput drug screen in 47 multiple myeloma cell lines against the NCATS MIPE library collection: JIM1_ECACC cell viability assay (AID 1918964)
How it was run: (§1)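 Approved and investigational drugs from MIPE 4.0 were added by pin tool to 500 cells per well. After 48 hours at 37C, ATP-based CellTiter-Glo luminescence indicated remaining viability.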

[3] = Quantitative High-Throughput drug screen in 47 multiple myeloma cell lines against the NCATS MIPE library collection: INA6_PLB cell viability assay (AID 1918965; note: nearly all actives have a fitted effect of over 55% in size)
How it was run: (§2)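 qHTS of the MIPE 4.0 collection: 500 myeloma cells/well, 48 h drug exposure at 37C in 5% CO2, then CellTiter-Glo for 5 min at room temperature before luminescence reading.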

[4] = Quantitative High-Throughput drug screen in 47 multiple myeloma cell lines against the NCATS MIPE library collection: JJN3_DSMZ cell viability assay (AID 1918966; note: nearly all actives have a fitted effect of over 50% in size)
How it was run: as §1

[5] = Quantitative High-Throughput drug screen in 47 multiple myeloma cell lines against the NCATS MIPE library collection: H1112_PLB cell viability assay (AID 1918967; note: nearly all actives have a fitted effect of over 30% in size)
How it was run: as §1

[6] = Quantitative High-Throughput drug screen in 47 multiple myeloma cell lines against the NCATS MIPE library collection: Karpas25_ECACC cell viability assay (AID 1918968; note: nearly all actives have a fitted effect of over 35% in size)
How it was run: as §1

[7] = Quantitative High-Throughput drug screen in 47 multiple myeloma cell lines against the NCATS MIPE library collection: KMS27_JCRB cell viability assay (AID 1918970); note: nearly all actives have a fitted effect of over 30% in size
How it was run: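 CellTiter-Glo luminescence after 48 h drug exposure at 37 °C; 500 cells/well, 1536-well format, pin-tool compound addition; DMSO = 100%, media-only = 0% viability.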

[8] = Quantitative High-Throughput drug screen in 47 multiple myeloma cell lines against the NCATS MIPE library collection: KMS12BM_JCRB cell viability assay (AID 1918971); note: nearly all actives have a fitted effect of over 35% in size
How it was run: (§3)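 Luminescent ATP measurement with CellTiter-Glo gives viability, scaled between DMSO-only wells (100%) and media-only wells (0%). Cells, 500 per well, faced library compounds for 48 hours at 37C.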

[9] = Quantitative High-Throughput drug screen in 47 multiple myeloma cell lines against the NCATS MIPE library collection: KMS12PE_JCRB cell viability assay (AID 1918972); note: nearly all actives have a fitted effect of over 30% in size
How it was run: as §2

[10] = Quantitative High-Throughput drug screen in 47 multiple myeloma cell lines against the NCATS MIPE library collection: KMS20_JCRB cell viability assay (AID 1918973); note: nearly all actives have a fitted effect of over 45% in size
How it was run: as §1

[11] = Quantitative High-Throughput drug screen in 47 multiple myeloma cell lines against the NCATS MIPE library collection: KMS26_JCRB cell viability assay (AID 1918975); note: nearly all actives have a fitted effect of over 45% in size
How it was run: as §3

[12] = Quantitative High-Throughput drug screen in 47 multiple myeloma cell lines against the NCATS MIPE library collection: MMM1_PLB cell viability assay (AID 1918976); note: nearly all actives have a fitted effect of over 35% in size
How it was run: (§4)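 Viability after 48 h drug exposure was measured as ATP-dependent luminescence. Cells, 500 per well, sat at 37 °C under 5% CO2; DMSO wells set 100%, media-only wells 0%.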

[13] = Quantitative High-Throughput drug screen in 47 multiple myeloma cell lines against the NCATS MIPE library collection: MOLP8_DSMZ cell viability assay (AID 1918977); note: nearly all actives have a fitted effect of over 45% in size
How it was run: as §4

[14] = Quantitative High-Throughput drug screen in 47 multiple myeloma cell lines against the NCATS MIPE library collection: NCIH929_DSMZ cell viability assay (AID 1918978); note: nearly all actives have a fitted effect of over 35% in size
How it was run: as §4

[15] = Quantitative High-Throughput drug screen in 47 multiple myeloma cell lines against the NCATS MIPE library collection: OCIMY1_PLB cell viability assay (AID 1918979); note: nearly all actives have a fitted effect of over 35% in size
How it was run: as §4

[16] = Quantitative High-Throughput drug screen in 47 multiple myeloma cell lines against the NCATS MIPE library collection: MM1S_ATCC cell viability assay (AID 1918980); note: nearly all actives have a fitted effect of over 45% in size
How it was run: as §4

[17] = Quantitative High-Throughput drug screen in 47 multiple myeloma cell lines against the NCATS MIPE library collection: MM1R_ATCC cell viability assay (AID 1918981); note: nearly all actives have a fitted effect of over 35% in size
How it was run: as §4

[18] = Quantitative High-Throughput drug screen in 47 multiple myeloma cell lines against the NCATS MIPE library collection: LP1_DSMZ cell viability assay (AID 1918982); note: nearly all actives have a fitted effect of over 35% in size
How it was run: as §4

[19] = Quantitative High-Throughput drug screen in 47 multiple myeloma cell lines against the NCATS MIPE library collection: KMS21BM_JCRB cell viability assay (AID 1918974); conditions: ATP luminescence, 48 h; viability: at 45.8 µM (top of the series) unless noted
How it was run: as §1
Potency is the fitted concentration of half-maximal effect.

Row | Structure (SMILES) | Potency [1] | Potency [2] | Potency [3] | Potency [4] | Potency [5] | Potency [6] | Potency [7] | Potency [8] | Potency [9] | Potency [10] | Potency [11] | Potency [12] | Potency [13] | Potency [14] | Potency [15] | Potency [16] | Potency [17] | Potency [18] | Potency [19]
1 | O=C(Nc1ncc(-c2cc(C(F)F)nn2-c2c(Cl)cccc2Cl)s1)C1CC1 | 0.264 µM (active) | 0.166 µM (active) | 0.296 µM (active) | 1.32 µM (active) | 0.469 µM (active) | 0.662 µM (active) | 0.0833 µM (active) | 1.05 µM (active) | 0.372 µM (active) | 0.469 µM (active) | 2.64 µM (active) | 2.64 µM (active) | 2.09 µM (active) | 2.64 µM (active) | 0.743 µM (active) | 1.48 µM (active) | 1.32 µM (active) | 1.05 µM (active) | –
2 | CCc1c2c(nc3ccc(O)cc13)-c1cc3c(c(=O)n1C2)COC(=O)[C@]3(O)CC | 0.526 µM (active) | 0.0372 µM (active) | – | 0.332 µM (active) | 0.0469 µM (active) | 0.0662 µM (active) | 0.0059 µM (active) | 0.0662 µM (active) | – | 0.118 µM (active) | 2.35 µM (active) | 0.833 µM (active) | 0.166 µM (active) | – | 0.59 µM (active) | 0.0118 µM (active) | 0.0118 µM (active) | 0.662 µM (active) | –
3 | CCC1=C[C@@H]2CN(C1)Cc1c([nH]c3ccccc13)[C@@](C(=O)OC)(c1cc3c(cc1OC)N(C)[C@@H]1[C@@](O)(C(=O)OC)[C@H](OC(C)=O)[C@]4(CC)C=CCN5CC[C@]31[C@@H]54)C2 | 0.0148 µM (active) | 0.0019 µM (active) | – | 7.43 µM (active) | 0.148 µM (active) | 0.0187 µM (active) | 0.0047 µM (active) | 0.0264 µM (active) | – | 0.0235 µM (active) | 2.96 µM (active) | 1.87 µM (active) | 0.0332 µM (active) | 2.09 µM (active) | 2.09 µM (active) | – | 0.187 µM (active) | – | 0.0332 µM (active)
4 | CC(=O)OCCN1C(=O)c2c(C)nc3ccc(S(=O)(=O)N4CCOCC4)cc3c2C1=O | inactive | inactive | inactive | – | – | inactive | – | inactive | inactive | – | – | – | inactive | inactive | – | – | inactive | inactive | –
5 | Cc1cc(Nc2ncnc3ccc(-c4ccc(CNCCS(C)(=O)=O)o4)cc23)ccc1Oc1ccn2ncnc2c1 | 9.35 µM (active) | 5.26 µM (active) | – | 18.7 µM (active) | 6.62 µM (active) | 0.332 µM (active) | 2.64 µM (active) | 18.7 µM (active) | 5.26 µM (active) | 2.09 µM (active) | 26.4 µM (active) | 3.32 µM (active) | 20.9 µM (active) | 4.18 µM (active) | – | 5.9 µM (active) | 20.9 µM (active) | 7.43 µM (active) | –
6 | O=C(O)c1ccc2cc(-c3ccc(O)c(C45CC6CC(CC(C6)C4)C5)c3)ccc2c1 | 3.72 µM (active) | 0.332 µM (active) | 0.264 µM (active) | – | 0.418 µM (active) | 1.48 µM (active) | 0.187 µM (active) | 4.69 µM (active) | 0.526 µM (active) | – | – | 18.7 µM (active) | 1.32 µM (active) | – | 16.6 µM (active) | 1.32 µM (active) | 0.662 µM (active) | 20.9 µM (active) | –
7 | Cc1c(CN2CCN(S(C)(=O)=O)CC2)sc2c(N3CCOCC3)nc(-c3cnc(N)nc3)nc12 | 0.0662 µM (active) | 0.0187 µM (active) | 0.264 µM (active) | 0.0469 µM (active) | 1.18 µM (active) | 0.0187 µM (active) | – | – | – | 0.0372 µM (active) | 0.187 µM (active) | 0.0235 µM (active) | – | 0.0053 µM (active) | 0.0418 µM (active) | 0.0132 µM (active) | 0.0264 µM (active) | – | –
8 | COc1cccc2c(NCc3ccccc3)nc(-n3c(N)nc4ccccc43)nc12 | 2.96 µM (active) | 1.87 µM (active) | 3.72 µM (active) | 6.62 µM (active) | – | 2.64 µM (active) | 1.05 µM (active) | 9.35 µM (active) | 2.35 µM (active) | 2.96 µM (active) | 4.69 µM (active) | 5.9 µM (active) | 3.32 µM (active) | – | 7.43 µM (active) | 5.26 µM (active) | 5.9 µM (active) | 9.35 µM (active) | –
